# Source: PubChem
# Most compounds without a hit are left out; they make up all but 8.1% or so of the library.
# KB-3-1 tox – kills parental KB-3-1 adenocarcinoma cells | KB-3-1 viability, CellTiter-Glo ATP luminescence, 72 h | Potency, µM (series often up to 46.1 µM), most hits filed as cytotoxic | hit rate 1.4% among 400,000; note: % is set by controls: 0 for no effect and ±100 for the full control effect; nearly all actives have a fitted effect of over 60% in size
#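 KB-3-1 cells, DMEM (no phenol red) + 10% FBS; compound by pin transfer, 72 h, 37 °C. Readout: CellTiter-Glo luminescence after 10 min. Data normalized, curve-fitted.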
# ELG1 DNA repair – ELG1-dependent DNA repair inhibition; HEK293T ELG1-luciferase reporter, luminescence, 16 h; DNA damage induced by 5-fluorouridine; Potency, µM (highest dose often 46.1 µM), for inactives: at the highest dose activity change, negative = inhibition, actives largely listed as inhibitors; hit rate 2.3% among 330,000; note: % is set by controls: 0 for no effect and ±100 for the full control effect; nearly all actives have a fitted effect of over 55% in size
#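 Cells (2,000 per well) received 5-fluorouridine plus test compound or DMSO and were incubated 16 hr at 37 °C, 5% CO2. Luciferase activity was read by luminescence 30 min after ONE-Glo addition; signal suppression marked inhibition of damage-induced ELG1 function.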
# KB-V1 cytotox – KB-V1 MDR subline cytotoxicity. KB-V1 MDR cells viability, CellTiter-Glo, 72 h. Potency, µM (highest dose often 46.1 µM), actives largely listed as cytotoxic. hit rate 3.4% among 400,000. AID 1347076; note: % is set by controls: 0 for no effect and ±100 for the full control effect; nearly all actives have a fitted effect of over 60% in size
#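 Cytotoxicity toward P-gp-expressing KB-V1 cells was determined as loss of CellTiter-Glo luminescence after 72 h at 37 degrees C. Compounds were tested in quantitative HTS format across a concentration range, with curves fitted to normalized data.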
# MCF10A rereplic – DNA re-replication induction in MCF 10a cells; hit rate 2.9% among 350,000; MCF 10A DNA re-replication, Hoechst nuclear intensity, 48 h; Potency, µM (series often up to 46.1 µM), for the others: at the highest dose activity, positive = re-replication, actives largely listed as activators; note: % of control where 0% means no effect; nearly all actives have a fitted effect of over 50% in size
# SW480 rereplic – inducers of DNA re-replication in SW480 colon cancer cells; SW480 DNA re-replication, Hoechst DNA content imaging, 48 h; Potency, µM (highest dose often 46.1 µM), for the others: at the top dose re-replication activation, most hits filed as activators; hit rate 1.8% among 340,000; AID 624297; note: % of control where 0% means no effect; nearly all actives have a fitted effect of over 55% in size
#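 First, 250 cells per well were seeded. Next, compound or vehicle (23 nL) was pinned in, plates sat 48 hr at 37 C. Finally Hoechst was added for 40 min before fluorescence scanning.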
# Starred values were filed as active, the others as inactive; i = inactive; ? = inconclusive; . = no result shown; ! = not confirmed by another sample. Calls come from the whole dose curve; as a rule, active = well fitted curve in the direction sought with a large enough effect; inconclusive = small, poorly fitted or top-dose-only effect, or another doubt; inactive = no such curve, though single readings can be large; an effect the other way counts as inactive or inconclusive. Potency is the fitted concentration of half-maximal effect.
SMILES,KB-3-1 tox,ELG1 DNA repair,KB-V1 cytotox,MCF10A rereplic,SW480 rereplic
COc1cccc(C2C(C(=O)c3cc4ccccc4o3)=C(O)C(=O)N2c2cc(C)on2)c1 (configuration not stated),i,13%,i,18µM*,-11%
Cc1nc2ccccc2c2oc(C(=O)NCc3ccc4c(c3)OCO4)cc12,?,?,i,-3%,-12%
COCC(C)n1c(-c2ccc3c(c2)NC(=O)CO3)csc1=Nc1ccc(OC(F)F)cc1 (configuration not stated),9.2µM*!,?,?,3.3µM*,?
O=C(/C=C/c1ccccc1)CCN1CCCCC1,?,.,26µM*,6.5µM*,2.9µM*
C[n+]1ccc(/C=C/c2ccc(F)cc2)c2ccccc21,i,.,i,.,.
CCOC(=O)C1CCN(c2cc(C)nc3cc(-c4cccc(F)c4)nn23)CC1,i,?,i,4.1µM*,?
Cc1ccccc1NC(=O)CSc1ncc2c(n1)-c1ccccc1N(C)S2(=O)=O,?,.,i,.,.
COc1ccc(C(C)=O)cc1CSCCC(=O)O,i,1%,?,4%,5%
NC(COCc1ccccc1)c1csc(Nc2nncc3ccccc23)n1 (configuration not stated),i,.,?,.,.
C=C1C(=O)OC2C1CCC(C)C1C=CC(=O)C12C (configuration not stated),?,.,?,2.1µM*,6.5µM*
COc1ccc(-c2ccc3c(c2)S(=O)(=O)c2cccc(C(=O)N4CCN(c5c(Cl)cncc5Cl)CC4)c2C3=O)cc1OC,i,?,?,?,?
COc1ccc(NC(=S)NC23CN4CN(CN(C4)C2)C3)cc1,i,-1%,i,-4%,0.52µM*
O=C(Nc1cc(S(=O)(=O)N2CCOCC2)ccc1Cl)c1cc2ccccc2o1,i,?,i,-1%,1%
Cc1ccc2[nH]c(=O)c(CN(CCCO)Cc3nnnn3Cc3ccco3)cc2c1,?,.,i,.,.
COc1ccc(NC(=O)c2[nH]nc3c2CSc2ccccc2-3)c(OC)c1,i,.,?,.,.
O=C(Nc1ccccc1)c1ccc(Cn2cc(C(F)(F)F)ccc2=O)cc1,i,-11%,15µM*,13%,1%
CCCC(=O)NC(c1cccc([N+](=O)[O-])c1)c1ccc2cccnc2c1O (configuration not stated),9.2µM*,.,?,.,.
O=C1NC(=S)/C(=C\c2ccc(-c3ccccc3Cl)o2)S1,?,-6%,i,6.5µM*,-49%
CCOc1ncccc1C(=O)NCc1ccccc1,.,12%,.,1%,-14%
O=C(Nc1ccc2oc(-c3ccccc3)nc2c1)c1ccncc1,?,?,8.2µM*,7%,-1%
Cn1ncc2c(NCCc3ccccc3)nc(Cl)nc21,?,.,4.6µM*,10%,-3%
CCOC(=O)c1cnc2ccccc2c1Nc1ccc(N2CCOCC2)cc1,i,.,i,.,.
CCN=C1S/C(=C\c2ccc(N3CCOCC3)cc2C)C(=O)N1CC,6.5µM*,5.8µM*,?,?,?
Cc1ccc(-n2c(=O)c3cccnc3n2CC(=O)NCc2ccc(Cl)cc2)cc1,i,.,i,.,.
COc1ccc(N2CCN(C(=O)CCCN3C(=O)c4cccc5cccc(c45)C3=O)CC2)cc1,i,10µM*,?,10%,1%
SMILES,KB-3-1 tox,ELG1 DNA repair,KB-V1 cytotox,MCF10A rereplic,SW480 rereplic
CCC(C)c1ccc(NC(=O)Nc2cccnc2)cc1 (configuration not stated),?,?,i,8%,0%
COc1ccc(/C=N/Nc2nc(C(=O)O)cs2)cc1,i,?,i,-13%,-9%
Cc1ccc(Cl)cc1N1CCN(C(=O)COCc2cc(-c3ccc4c(c3)OCO4)on2)CC1,i,.,i,.,.
CCc1ccc2oc(C(=O)Nc3cccnc3)c(C)c2c1,?,?,?,23%,?
O=C(COC(=O)c1ccc2c(c1)C(=O)N(c1cccc3ncccc13)C2=O)c1ccc(Cl)cc1,i,-17%,i,6.5µM*,?
CCC(=O)Nc1cccc(-c2nnc(-c3ccccc3)o2)c1,i,.,i,-4%,-4%
